# Assay outcomes: PubChem BioAssay, Buhrlage Lab, Dana-Farber Cancer Institute and Novartis Institutes for BioMedical Research (Cambridge, Mass)
# USP8 block: human USP8 deubiquitinase inhibition. inhibition, % at 20 µM. AID 1645853. purified USP8, Ub-rhodamine cleavage fluorescence, 30 min. 47,000 tested, 4.2% active. P40818
# USP10 block: human USP10 deubiquitinase inhibition; purified USP10, Ub-rhodamine fluorescence, 60 min; inhibition, % at 20 µM; 47,000 tested, 1.1% active; AID 1645856
# UCHL1 block: blocks human UCHL1 ubiquitin-rhodamine cleavage; P09936; purified UCHL1, Ub-rhodamine cleavage fluorescence; inhibition, % at 20 µM; 47,000 tested, 0.2% active; AID 1645859
# OTUD3 block: inhibitors of human OTUD3 deubiquitinase; purified OTUD3, Ub-rhodamine fluorescence, 2 h; inhibition, % at 25 µM; 47,000 tested, 0.7% active; AID 1645858
# USP7 inh: human USP7 deubiquitinase inhibition; 47,000 tested, 0.3% active; AID 1645854; inhibition, % at 20 µM; purified USP7, Ub-rhodamine cleavage fluorescence
# * marks the source's active call; other numbers are inactive results. An excerpt weighted towards active compounds, which were near 4.9% of everything screened. No stated cut-off is given here; in the data, active means inhibition above about 30%; inactive means the rest.
SMILES,USP8 block,USP10 block,UCHL1 block,OTUD3 block,USP7 inh
Cc1cc(C)c(NC(=O)CSc2nc3cn(C)nc3c(=O)n2CC2CC2)c(C)c1,41.9*,13.5,0.5,-1.4,5.4
CCn1cc2c(n1)c(=O)n(Cc1ccccc1)c(=O)n2CC(=O)Nc1ccc(C(C)C)cc1,71.2*,23.5,2.5,7.5,14.1
CCc1cccc(CC)c1NC(=O)COC(=O)c1cc2cccc(OC)c2oc1=O,61.9*,32.6*,2.6,6.1,22.4
CCOc1ccccc1NC(=O)c1nnn(-c2ccccc2)c1-c1ccco1,26.1,5.1,5.6,12.0,15.0
Cc1nn2c(CNC(=O)Cc3cccc(F)c3)c(C)nc2s1,-2.6,0.2,1.9,0.0,3.9
Cc1ccc(NC(=O)c2noc3c2CCc2sccc2-3)nc1,47.3*,4.5,-5.5,-11.5,1.4
O=C(O)CC1(c2ccc(F)cc2)C2CC3CC(C2)CC1C3 (stereo not drawn),33.5*,5.0,-0.3,21.7,5.7
CSCCC(Nc1nc(Cc2ccccc2)nc2sc3c(c12)CCCC3)C(=O)O (stereo not drawn),20.4,17.4,3.0,14.1,-11.4
CCOC(=O)c1ccc(NC(=O)Cc2sc(Nc3ccc(O)cc3)nc2O)cc1,0.5,3.5,3.5,-2.2,-0.7
Cc1nc(C2CCCCN2Cc2ccccn2)nc2c1CCC(=O)N2Cc1ccccn1 (stereo not drawn),-54.2,-9.2,-11.5,5.3,-4.4
O=C(Nc1ccc(-c2cn3ccccc3n2)cc1)C1C=C2C=C(Br)C=CC2OC1=O (stereo not drawn),4.8,5.4,3.3,42.6*,5.0
Fc1cc(F)c2[nH]cc(-c3nnnn3-c3ccc4ccccc4c3)c2c1,55.4*,31.5*,10.5,13.1,25.2
N#Cc1ccccc1NC(=O)c1cc2c(s1)-c1ccccc1S(=O)(=O)C2,29.9,48.7*,3.2,55.8*,8.3
Cc1ccccc1NC(=O)Cn1c(C)nc2c(c1=O)CCN(Cc1ccccc1)C2,49.2*,-13.6,-1.1,-5.7,-2.5
C=C/C=C/[C@H]1OC[C@@H](/C=C/C=C/C)[C@@H]1O,-56.3,-9.0,-10.1,-12.9,-13.7
COc1cccc(OCC(O)CNc2ccc(Cl)cc2)c1 (stereo not drawn),36.8*,2.9,1.7,-3.0,-80.0
CCc1cc2c(=O)[nH]c(Cc3ccc(OC)cc3)nc2s1,34.8*,9.1,2.8,8.2,1.6
CCOc1ccc2[nH]c3c(=O)n(CCC4=CCCCC4)cnc3c2c1,47.5*,8.9,2.8,14.5,9.7
Cc1ccc(C(=O)CCC(=O)Nc2cc(S(=O)(=O)Nc3ccc(C)cc3C)ccc2C)cc1,3.2,5.0,6.5,3.9,9.3
COc1ccc(NC(=O)Cn2c(=O)n(CC(=O)NCc3ccc(C)cc3)c(=O)c3sccc32)cc1OC,1.4,12.7,10.5,31.6*,8.7
Cc1ccc(CNC(=O)CCCn2c(=O)c3sccc3n(CC(=O)Nc3cc(Cl)ccc3C)c2=O)cc1,28.6,28.0,-0.7,40.2*,18.7
O=C(Nc1ccccc1F)c1cncc(NS(=O)(=O)c2ccccc2)c1,8.3,0.4,5.5,6.0,4.3
O=C(NCCCN1CCN(c2ccc(F)cc2)CC1)c1ccc2c(=O)n(CCc3ccccc3)c(=O)[nH]c2c1,30.4*,3.2,-0.1,28.8,5.8
COc1ccccc1C(=O)N1CCCN(c2cc(-c3ccccc3)[nH]n2)CC1,-80.3,-4.9,-9.0,-19.9,-6.8
COc1ccc(C(=O)[C@@H]2[C@H](C(=O)OC(c3ccccc3)c3ccccc3)N3c4ccccc4C=CC3[C@@]23C(=O)Nc2ccccc23)cc1OC (stereo partly drawn),-57.7,-5.1,-39.5,-120.3,-56.7
SMILES,USP8 block,USP10 block,UCHL1 block,OTUD3 block,USP7 inh
O=C(NCC1CC1)C1CCCN(c2ccc(-c3ccccc3)nn2)C1 (stereo not drawn),-0.4,0.5,0.2,30.0*,-4.9
O=C1CC(c2ccc(C(F)(F)F)cc2)c2c(nc(-c3ccccc3)[nH]c2=O)N1 (stereo not drawn),64.7*,1.8,-6.1,5.2,14.8
O=C(Cc1cccc2ccccc12)NCc1ccc(F)cc1,-12.9,-3.8,-0.9,-14.2,-25.3
N#Cc1c(-c2ccc3c(c2)OCO3)ccn2nc(-c3ccco3)nc12,27.2,-6.9,-7.7,-10.5,-22.9
Cc1cc(Cl)c2c(c1)[C@]1(C(=O)N2)N2CCC[C@H]2[C@@H](C(=O)c2cc3ccccc3o2)[C@]12C(=O)Nc1ccccc12,41.1*,-5.1,-8.1,-17.9,3.0
Cc1ccc(-c2noc(-c3c(O)c4cnn(-c5ccccc5)c4[nH]c3=O)n2)cc1,-6.7,1.2,0.8,-3.2,4.5
CC(=O)NCC(=O)N1CCC2(CC1)C(=O)N(CC1CC1)c1ccccc12,-48.1,2.2,-2.4,-0.4,-0.1
Cn1ccc(CN2CCN(Cc3cccc(F)c3)CC2)cc1=O,9.2,-2.3,-1.3,-1.3,-0.2
O=C(Nc1ccccc1)C1COc2ccccc2C1 (stereo not drawn),0.5,3.5,-2.6,0.2,0.1
COC[C@H]1CCCN1C(=O)CC[C@H]1CNC(=O)[C@@H]2[C@@H](CCN2C2CCOCC2)N1C,40.2*,-0.5,6.9,14.3,-7.2
O=C(c1ncn2c1CNS(=O)(=O)c1ccccc1-2)N1CCCC1,-6.5,-0.8,-2.3,-9.4,-3.0
CCc1ccc(-n2c(C)cc(/C=C3\C(=N)N4N=CSC4=NC3=O)c2C)cc1,62.0*,40.1*,6.2,-120.9,-179.8
COc1cc(NC(=O)Cc2ccc3c(c2)OCCO3)c(OC)cc1Cl,48.8*,21.0,3.9,7.5,14.7
COc1ccc(C(=O)N2CC3CCCN3c3ccc(C(F)(F)F)cc32)cc1 (stereo not drawn),3.8,-0.6,0.7,-8.3,-5.1
COc1ccc(C(=O)N2CCN3Cc4ccccc4N(C)CC3C2)cc1 (stereo not drawn),-263.7,-7.2,-164.9,-188.1,-146.6
Cc1nn(-c2ccccc2)c2[nH]c(=O)c(CNC3CCCCC3)cc12,1.0,1.1,0.0,-0.3,3.4
O=C(CN1C(=O)COc2ccc(Cl)cc21)Nc1cccc2ncccc12,72.9*,-5.7,5.6,-15.0,-16.5
CCOC(=O)C1CCN(C(=O)c2ccc3c(c2)NC(=O)C2CCCN32)CC1 (stereo not drawn),92.9*,4.8,13.2,-11.1,-5.8
O=C(COC(=O)c1cc2ccccc2cc1O)Nc1ccc(Cl)cn1,36.8*,-7.6,-10.9,0.4,-0.6
COc1cc2cc(C(=O)NC3CCCCC3)cc(-c3ccc(C)cc3)c2cc1OC,11.4,9.4,10.8,3.8,14.1
